In PubChem BioAssay (Tox21):
Values joined by “and” are separate entries in the source; they are usually repeats but may differ in a detail not shown here. Identical values can stand only once. Records with an inconclusive call do not appear. Where a structure was tested more than once in an assay, its records may differ in their call. Active and inactive are the calls of the source. Unless noted, calls follow the shape of the dose curve; as a rule, active = well fitted curve in the direction sought with a large enough effect in the repeat runs; inconclusive = weak or mixed curves; inactive = no such curve, though single readings can be large; an effect the other way counts as inactive or inconclusive.

Experiments:
[1] = target: Retinoic acid receptor RXR-alpha (Homo sapiens) (UniProt P19793); test: qHTS assay to identify small molecule agonists of the RXR signaling pathway (AID 1159527; calls by dose curve; also: nearly all actives have a fitted effect of over 35% in size; also: potency is read from the fitted curve at half-maximal effect)
Sequence of Retinoic acid receptor RXR-alpha (Homo sapiens) (P19793 whole entry, looked up): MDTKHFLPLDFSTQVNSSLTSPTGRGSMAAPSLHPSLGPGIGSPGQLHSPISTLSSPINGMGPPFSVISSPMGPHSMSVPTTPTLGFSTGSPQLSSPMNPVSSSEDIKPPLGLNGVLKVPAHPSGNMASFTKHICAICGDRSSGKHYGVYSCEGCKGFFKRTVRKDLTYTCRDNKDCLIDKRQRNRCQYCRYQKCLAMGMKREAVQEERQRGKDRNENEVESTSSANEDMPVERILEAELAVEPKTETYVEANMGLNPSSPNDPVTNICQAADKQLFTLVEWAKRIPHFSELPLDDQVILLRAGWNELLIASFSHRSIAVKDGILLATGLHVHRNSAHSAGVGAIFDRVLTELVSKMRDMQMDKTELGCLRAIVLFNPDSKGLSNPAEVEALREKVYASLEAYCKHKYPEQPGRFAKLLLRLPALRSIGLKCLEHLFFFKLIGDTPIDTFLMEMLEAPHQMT
Outline: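 Agonist-mode beta-lactamase reporter assay: HEK 293T RXR-alpha-UAS-bla cells treated 16 hr at 37 C with compounds, 9-cis retinoic acid as positive control. LiveBLAzer FRET substrate, 405 nm excitation, 460/530 nm emission.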

[2] = qHTS assay to identify small molecule agonists of the RXR signaling pathway - cell viability counter screen (AID 1159529); also: series mostly up to about 77 µM; nearly all actives have a fitted effect of over 50% in size
Outline: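 CellTiter-Glo luminescence gave viability in the wells also read for beta-lactamase. Cells (RXR-alpha-UAS-bla HEK 293T, 2% charcoal-stripped FBS medium) had 5 hr plating, then 16 hr compound exposure at 37 C; tetraoctyl ammonium bromide served as positive control.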

[3] = qHTS assay to identify small molecule antagonists of the retinoid acid receptor (RAR) signaling pathway - cell viability counter screen (AID 1159551); also: nearly all actives have a fitted effect of over 35% in size
Outline: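 Retinol-stimulated (1 uM final) C3RL4 cells, compound 6 h, 37 C; readout CellTiter-Glo luminescence (ATP) after 30 min RT incubation.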

[4] = qHTS assay to identify small molecule antagonists of the retinoic acid receptor (RAR) signaling pathway (AID 1159552; also: nearly all actives have a fitted effect of over 50% in size; also: potency is read from the fitted curve at half-maximal effect)
Outline: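 Luminescent RARE reporter read-out in C3RL4 cells: 6 hr co-treatment at 37 C of test compounds with retinol at 1 uM final. Cells plated overnight beforehand; luciferase reagent incubated 30 min at room temperature before reading.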

[5] = qHTS assay to identify small molecule agonists of the retinoic acid receptor (RAR) signaling pathway (AID 1159553); also: potency is read from the fitted curve at half-maximal effect
Outline: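 Reporter readout comes from luciferase under RARE control in C3RL4 cells; compound exposure lasts 6 hr at 37 C in 5% CO2, and luminescence is recorded following a 30 min room-temperature incubation with reagent.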

[6] = qHTS assay to identify small molecule antagonists of the estrogen related receptor (ERR) signaling pathway from Tox21 library - cell viability counter screen (AID 1224834); also: nearly all actives have a fitted effect of over 30% in size
Outline: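 After 17.5 h of compound exposure at 37 C, ERR cells are incubated with CellTiter-Fluor for 30 min and fluorescence intensity serves as the viability measure.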

[7] = target: Luciferin 4-monooxygenase (Photinus pyralis) (UniProt P08659); test: qHTS assay to identify small molecule inhibitors of firefly luciferase (AID 1224835); also: nearly all actives have a fitted effect of over 25% in size; also: potency is read from the fitted curve at half-maximal effect; as to activity change, negative = inhibition: series mostly up to about 120 µM
Sequence of Luciferin 4-monooxygenase (Photinus pyralis) (P08659 whole entry, looked up): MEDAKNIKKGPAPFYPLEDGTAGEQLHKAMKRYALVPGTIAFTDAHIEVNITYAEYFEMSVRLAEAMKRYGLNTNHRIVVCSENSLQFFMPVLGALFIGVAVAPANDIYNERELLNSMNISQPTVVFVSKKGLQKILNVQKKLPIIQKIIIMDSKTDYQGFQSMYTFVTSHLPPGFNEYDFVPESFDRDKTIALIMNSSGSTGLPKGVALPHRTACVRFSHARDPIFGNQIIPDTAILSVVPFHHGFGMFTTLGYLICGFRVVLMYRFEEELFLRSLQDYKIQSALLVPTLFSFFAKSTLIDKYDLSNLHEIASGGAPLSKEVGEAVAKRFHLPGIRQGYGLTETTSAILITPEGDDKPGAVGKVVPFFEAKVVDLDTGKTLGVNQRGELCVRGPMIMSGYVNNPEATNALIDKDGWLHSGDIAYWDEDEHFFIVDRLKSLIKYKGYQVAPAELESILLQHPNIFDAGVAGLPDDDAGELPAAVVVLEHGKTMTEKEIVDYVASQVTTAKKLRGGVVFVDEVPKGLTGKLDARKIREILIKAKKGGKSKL
Outline: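 Inhibition of purified Photinus luciferase is measured by luminescence. Substrate levels (D-luciferin, ATP) sit at their KM values. Each compound is tested in a concentration series.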

[8] = qHTS assay to identify small molecule agonists of the constitutive androstane receptor (CAR) signaling pathway - cell viability counter screen (AID 1224836); also: series mostly up to about 92 µM; nearly all actives have a fitted effect of over 45% in size
Outline: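 Cell viability multiplexed with the CAR agonist screen: CellTiter-Fluor fluorescence after 23 hr at 37 C. HepG2-CYP2B6-hCAR cells got compounds at 15 concentrations with PK11195 at 0.75 uM final.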

[9] = qHTS assay to identify small molecule antagonists of the estrogen related receptor (ERR) signaling pathway - cell viability counter screen (AID 1224818); also: series mostly up to about 46 µM
Outline: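 After a 6 h pre-incubation, ERR cells were dosed by pin tool with compounds, positive/negative controls or DMSO alone. Following 17.5 h at 37 C and 30 min with CellTiter-Fluor, fluorescence was recorded.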

[10] = qHTS assay to identify small molecule antagonists of the estrogen related receptor signaling pathway with the pleiotropic PPARgamma coactivator (PGC) cell viability counter screen (AID 1224822; also: series mostly up to about 46 µM)
Outline: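 PGC/ERR cells were plated at 2,000 per well and allowed 6 h to settle before compound addition. Following 17.5 h at 37 C, CellTiter-Fluor reagent was added and fluorescence was read 30 min later.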
% is scaled to controls: 0 for no effect and ±100 for the full control effect.

Cc1ccc(S(N)(=O)=O)cc1
inactive: Potency [1] | Potency [2] | outcome [3] | Potency [4] | Potency [5] | Potency [6] | Potency [7] | Potency [8]

COCCCOc1ccnc(CS(=O)c2nc3ccccc3[nH]2)c1C (stereo not drawn)
inactive: Potency [1] | Potency [2] | outcome [3] | Potency [4] | Potency [6] | Potency [8]
active: Potency [5] 3.84 µM

Cc1cccc(O)c1
inactive: Potency [1] | Potency [2] | outcome [3] | Potency [6] | Potency [7] | Potency [8]

C=C(C)C(=O)Nc1ccc(Cl)c(Cl)c1
inactive: Potency [1] | Potency [2] | outcome [3] | Potency [6] | Potency [7] | Potency [8]

Nc1ccccc1[N+](=O)[O-]
inactive: Potency [1] | Potency [2] | outcome [3] | Potency [4] | Potency [6] | Potency [7] | Potency [8]

O=S(=O)(O)c1ccc2ccccc2c1
inactive: Potency [2] | outcome [3] | Potency [6] | Potency [7] | Potency [8]
active: Potency [1] 11 µM

CC1=C(C)S(=O)(=O)CCS1(=O)=O
inactive: Potency [1] | Potency [2] | outcome [3] | Potency [6] | Potency [7] | Potency [8]

CCCCCCCCCCCCCCO
active: Potency [7] 22.7 µM
inactive: Potency [1] | Potency [2] | outcome [3] | Potency [6] | Potency [8]

CC(=O)c1ccccc1
inactive: Potency [1] | Potency [2] | outcome [3] | Potency [6] | Potency [7] | Potency [8]

c1ccc(OCCOc2ccccc2)cc1
inactive: Potency [1] | Potency [2] | outcome [3] | Potency [6] | Potency [8]
active: Potency [7] 28.2 µM and 35.6 µM

O=P(OC(CCl)CCl)(OC(CCl)CCl)OC(CCl)CCl
inactive: Potency [1] | Potency [2] | outcome [3] | Potency [5] | Potency [7] | Potency [8]
inactive and 27.3 µM (active): Potency [4]

C[Si](O[Si](C)(C)C)O[Si](C)(C)C
inactive: Potency [1] | Potency [2] | outcome [3] | Potency [6] | Potency [7] | Potency [8]

CCC(O)OCCCOC (stereo not drawn)
inactive: Potency [1] | Potency [2] | outcome [3] | Potency [6] | Potency [7] | Potency [8]

CN(C)CCCN
inactive: Potency [1] | Potency [2] | outcome [3] | Potency [6] | Potency [7] | Potency [8]

O=c1[nH]nnc2ccccc12
inactive: Potency [1] | Potency [2] | outcome [3] | Potency [6] | Potency [7] | Potency [8]

Cc1ccc(N(C)C)cc1
inactive: Potency [1] | Potency [2] | outcome [3] | Potency [4] | Potency [5] | Potency [6] | Potency [7] | Potency [8]

CC(=O)OCC(=O)[C@@]12N=C(C)O[C@@H]1C[C@H]1[C@@H]3CCC4=CC(=O)C=C[C@]4(C)[C@H]3[C@@H](O)C[C@@]12C
inactive: Potency [1] | Potency [2] | outcome [3] | Potency [5] | Potency [6] | Potency [7] | Potency [8]

CC(C)(N)CO
inactive: Potency [1] | Potency [2] | outcome [3] | Potency [6] | Potency [7] | Potency [8]

O=c1[nH]c(=O)n([C@H]2CCCO2)cc1F
17.4 µM (active) and inactive: Potency [1]
inactive: Potency [2] | outcome [3] | Potency [4] | Potency [5] | Potency [6] | Potency [7] | Potency [8]

CCCCN(CCCC)CCCC
inactive: Potency [1] | Potency [2] | outcome [3] | Potency [6] | Potency [7] | Potency [8]

FC(F)(F)c1ccc(Cl)c(Cl)c1
inactive: Potency [1] | Potency [2] | outcome [3] | Potency [6] | Potency [7] | Potency [8]

Cc1cccnc1
inactive: Potency [1] | Potency [2] | outcome [3] | Potency [6] | Potency [7] | Potency [8]

CCN(CC)CCCC(C)Nc1ccnc2cc(Cl)ccc12 (stereo not drawn)
inactive: activation [1] -0.146% [at 15.8 µM] | activity change, negative = cytotoxicity [2] -13.3% [at 6.97 µM] and -18.7% [at 15.8 µM] | activity change, negative = cytotoxicity [3] 1.59% [at 8.39 µM] and -1.6% [at 19 µM] | outcome [9] | viability change, negative = cytotoxic [6] -0.582% [at 8.39 µM] | activity change, negative = inhibition [7] -0.277% [at 10.5 µM] and -0.0339% [at 23.6 µM] | viability change, negative = cytotoxic [8] -3.22% [at 8.39 µM]

O=C=NCCCCCCN=C=O
inactive: Potency [1] | Potency [2] | outcome [3] | Potency [4] | Potency [5] | Potency [6] | Potency [7] | Potency [8]

CC(O)COCC(C)O (stereo not drawn)
inactive: Potency [1] | Potency [2] | outcome [3] | Potency [6] | Potency [7] | Potency [8]

COc1cc(Cc2cnc(N)nc2N)cc(OC)c1OC
inactive: Potency [2] | outcome [3] | Potency [4] | Potency [5] | outcome [9] | outcome [10] | Potency [6] | Potency [7] | Potency [8]

CCCCCC/C(C=O)=C\c1ccccc1
inactive: Potency [2] | outcome [3] | Potency [4] | Potency [5] | Potency [6] | Potency [8]

CC(C)CC(=O)CC(C)C
inactive: Potency [1] | Potency [2] | outcome [3] | Potency [6] | Potency [7] | Potency [8]

CCCCCC(N)=O
inactive: Potency [1] | Potency [2] | outcome [3] | Potency [6] | Potency [7] | Potency [8]

COc1ccc(Cl)cc1C(=O)NCCc1ccc(S(=O)(=O)NC(=O)NC2CCCCC2)cc1
inactive: Potency [2] | outcome [3] | Potency [4] | Potency [5] | outcome [9] | outcome [10] | Potency [6] | Potency [8]

Oc1cccc2ccccc12
inactive: Potency [1] | Potency [2] | outcome [3] | Potency [6] | Potency [8]
